# Shown are actives, neighbours in structure and some others; about 7.4% of the full set was active somewhere.
# Rab9 prom act: qHTS Assay for Rab9 Promoter Activators | Potency, µM (doses to about 9.22 µM), for inactives: at the highest dose activation, negative = inhibition, actives largely listed as activators | Huh7 Rab9 promoter-luciferase reporter, luminescence, 24 h | AID 485297, 2010 | 320,000 compounds, 2.8% hits; further: % of control where 0% means no effect; nearly all actives have a fitted effect of over 60% in size
#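 Cell-based reporter: Huh7 stable for Rab9 promoter-driven luciferase, plated in reduced-serum medium with 10% FBS at 1500 cells/well, compound-treated 24 h at 37 °C, luminescence read after 10 min reagent.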
# SMN2 splice up: qHTS Assay for Enhancers of SMN2 Splice Variant Expression. Potency, µM (titrated, usually from 46.1 µM), for inactives: at the top dose activity change, positive = activation, most hits filed as activators. HEK293 SMN2-luciferase splicing reporter, luminescence, 30-36 h. AID 1458, 2008. 210,000 compounds, 2.8% hits; further: % of control where 0% means no effect; nearly all actives have a fitted effect of over 55% in size
#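 HEK293 cells carry an SMN2 […]–luciferase reporter in which exon 7 inclusion puts luciferase in frame. Cells were plated 10-12 h before compound addition, then incubated 30-36 h at 37C. ONE-Glo luminescence was read; sodium butyrate at 4.5 mM final served as control.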
# FLuc modulator: qHTS profiling assay for firefly luciferase inhibitor/activator using purifed enzyme and Km concentrations of substrates (counterscreen for miR-21 project); Luciferin 4-monooxygenase (Photinus pyralis), P08659; purified FLuc, Km substrates, luminescence inhibition; Potency, µM (titrated, usually from 57.5 µM), for the others: top-dose activity change, negative = inhibition, hits mostly inhibitors; 360,000 compounds, 6.9% hits;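 further: plate controls were vehicle for no effect and reference inhibitor for full effect; nearly all actives have a fitted effect of over 55% in size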
# Target sequence (P08659 whole entry, looked up): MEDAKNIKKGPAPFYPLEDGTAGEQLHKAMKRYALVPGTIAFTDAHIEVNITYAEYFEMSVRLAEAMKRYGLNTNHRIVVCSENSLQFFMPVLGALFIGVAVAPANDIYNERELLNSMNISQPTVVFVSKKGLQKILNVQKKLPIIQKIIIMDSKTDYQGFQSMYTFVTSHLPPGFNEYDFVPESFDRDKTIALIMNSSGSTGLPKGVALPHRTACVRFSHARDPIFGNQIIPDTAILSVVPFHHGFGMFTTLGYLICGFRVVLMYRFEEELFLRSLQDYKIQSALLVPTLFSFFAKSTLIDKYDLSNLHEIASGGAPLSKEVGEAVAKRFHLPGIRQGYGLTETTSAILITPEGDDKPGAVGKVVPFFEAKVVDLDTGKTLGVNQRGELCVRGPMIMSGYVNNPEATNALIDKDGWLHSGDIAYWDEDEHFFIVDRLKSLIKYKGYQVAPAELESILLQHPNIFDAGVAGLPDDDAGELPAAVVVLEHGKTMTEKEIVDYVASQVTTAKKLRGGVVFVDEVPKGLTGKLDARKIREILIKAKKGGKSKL
#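 Biochemical qHTS of compounds, final roughly 60 µM downward over six points, against 10 nM purified firefly luciferase using Km concentrations of substrates (10 uM D-luciferin, 10 uM ATP) in Tris acetate pH 7.5 buffer; luminescence output.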
# NPC1 promoter act: qHTS Assay for NPC1 Promoter Activators | 320,000 compounds, 2.4% hits | AID 485313, 2010 | Potency, µM (series often up to 9.22 µM), for inactives: at the top dose activation, most hits filed as activators | Huh7 NPC1 promoter luciferase reporter, 24 h; further: % of control where 0% means no effect; nearly all actives have a fitted effect of over 60% in size
#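 Luciferase expression driven by the NPC1 promoter was measured in stably transfected Huh7 cells after a 24 h compound incubation, using a luciferase reagent and a luminescence read.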
# ELG1 genotox: qHTS screen for small molecules that induce genotoxicity in human embryonic kidney (HEK293T) cells expressing luciferase-tagged ELG1. AID 504466, 2011. HEK293T ELG1-luciferase reporter, luminescence, 16 h. Potency, µM (highest dose often 46 µM), inactives show at the highest dose activity change, positive = activation, most hits filed as activators. 330,000 compounds, 1.3% hits; further: % of control where 0% means no effect; nearly all actives have a fitted effect of over 60% in size
#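 Quantitative HTS format in 1536-well plates. HEK293T ELG1-luciferase reporter cells receive test compound and are incubated 16 hr at 37 °C, 5% CO2; ONE-Glo added, 30 min room temperature, then luminescence read.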
# * hit, by the source's call; ? = inconclusive; / = no result shown; [ ] = dose if it differs, or a comment. The call rests on the fitted dose curve; in most records, active means well fitted curve in the direction sought with a large enough effect; inconclusive means small, poorly fitted or top-dose-only effect, or another doubt; inactive means no such curve, though single readings can be large; an effect the other way counts as inactive or inconclusive. Potency means the concentration at half of the fitted maximal effect.
SMILES,Rab9 prom act,SMN2 splice up,FLuc modulator,NPC1 promoter act,ELG1 genotox
COc1ccc(/C=N\NC(=O)c2cc3c(ccc4ccccc43)o2)cc1O,-1%,/,12µM*,-2%,-9%
CC(=O)c1ccc(N2CCN(CC(=O)Nc3ccccc3C(=O)NC3CC3)CC2)c(F)c1,0%,/,3%,1%,1%
CCOc1ccc(OCc2cccc(C(=O)N3CCOCC3)c2)cc1,0.089µM*,0.35µM*,0.3µM*,0.089µM*,0.13µM*
COc1cccc(-c2nnc(-c3ccccc3[N+](=O)[O-])o2)c1,4µM*,/,9.5µM*,?,?
CC(C)C(=O)Nc1ccc(NC(=O)c2ccc3c(c2)OCO3)cc1,9%,/,-5%,5%,?
C/C(=N\Nc1ccc(Cl)c(C(=O)O)c1)c1ccccn1,9%,/,-18%,16%,10%
COC(=O)c1ccc(Nc2ncnc3c2cnn3C)cc1,/,/,-8%,/,/
COc1ccc(CCNc2cc(C)nc3c(-c4ccccc4)cnn23)cc1OC,-1%,-29%,-7%,0%,-5%
O=C(NCc1cccc(Cl)c1)C1CCN(c2nn3cc(-c4ccc(F)cc4)nc3s2)CC1,/,/,-2%,/,/
CC1CCc2sc(C(=O)NCCCn3ccnc3)cc2C1 (stereo not given),-2%,/,1%,1%,-10%
COC(=O)C1C(=O)c2c([nH]c(C(=O)OC3CCCCC3)c2C)CC1C (stereo not given),2.8µM*,13µM*,1.7µM*,2.8µM*,?
COc1ccc(-c2nnc(SCc3c(C)noc3C)o2)cc1,0%,-11%,19µM*,17%,1%
CC1SCC(NC(=O)c2ccccc2Cl)CS1 (stereo not given),4.5µM*,/,17µM*,?,?
C/C(=N\NC(=O)c1cc(C)[nH]n1)c1ccc(-c2ccccc2)cc1,17%,/,-17%,26%,14%
CCc1ccccc1N(C)C(=O)c1cc2c(s1)-c1c(C)cccc1OC2,/,-11%,-4%,/,/
COc1ccc(Cn2c(C)ccc2C)cc1,-2%,6%,0%,0%,9%
O=C(c1ccc2nc(N3CCCCC3)sc2c1)N1CCN(Cc2ccc3c(c2)OCO3)CC1,-2%,-64%,-13%,11%,23µM*
O=[N+]([O-])c1cccc(-c2nc3ccc([N+](=O)[O-])cc3[nH]2)c1,4µM*,-73%,?,21%,-4%
Cc1ccccc1OCc1nc(-c2ccc(Br)o2)no1,8%,11%,17µM*,11%,?
O=c1oc2c(CN3CCCCC3)c(O)ccc2cc1-c1nc2ccccc2[nH]1,?,/,9.5µM*,25%,?
O=C(CC1C[C@H](C(=O)N2CCOCC2)[C@@]2(CCC3CCCC3)c3[nH]c4ccccc4c3CCN2C1=O)NCCCn1ccnc1 (stereo not given in full),/,/,/,/,2%
CCCCNC(=O)CCC(=O)Nc1ccc2nc(N3CCOCC3)cc(C)c2c1,?,21%,15µM*,?,12%
COc1ccccc1NC(=S)N/N=C/c1ccc(O)cc1,?,11µM*,?,?,?
Cc1nnc2sc(SCC(=O)Nc3ccc(Cl)cc3)nn2c1=O,4%,28%,-2%,-1%,-2%
Cn1c(N)c(C(=O)COC(=O)c2ccccc2C(=O)c2ccc(Cl)cc2)c(=O)n(C)c1=O,/,/,/,/,0%
SMILES,Rab9 prom act,SMN2 splice up,FLuc modulator,NPC1 promoter act,ELG1 genotox
COc1ccccc1N1CCN(c2ccc3ccccc3n2)CC1,0.32µM*,/,0.95µM*,0.32µM*,?
CCCCNC(=O)c1ccc(NC(=O)C2CCCO2)cc1 (stereo not given),-5%,11%,-5%,-3%,-4%
CCSc1nnc(NC(=O)c2cccs2)s1,?,22%,19µM*,?,-15%
Cc1ccc(C)c(CN2C(=O)c3ccccc3S(=O)c3ccc(C(=O)NCCc4ccc(Cl)cc4)cc32)c1 (stereo not given),/,10%,-4%,/,/
Cc1cccc2nc(CSc3nc4ccccc4o3)cn12,20%,-2%,15µM*,1%,13%
O=C(CSc1nnc(NC(=O)c2ccco2)s1)Nc1cccc(F)c1,?,/,6.7µM*,?,?
Cc1cc(C)c(Cn2c3ccccc3c3cnn(CC(=O)N4CCCCC4)c(=O)c32)c(C)c1,/,2%,-11%,/,/
O=C(Cc1ccccc1)Nc1c(C(=O)N2CCN(c3ccc(F)cc3)CC2)oc2ccccc12,/,/,-1%,/,/
CN(C)C=Nc1ccc(Cl)c(Cl)c1,-5%,/,-13%,-2%,2%
O=C(CSc1nc(-c2ccccc2)nc2c1CCCC2)c1ccc(F)cc1,/,0%,0%,/,/
Fc1ccc(NC(=S)N2N=CCC2c2ccccc2)cc1 (stereo not given),18%,10%,?,22%,23µM*
O=S(=O)(Nc1cccc(-c2ccc3nncn3n2)c1)c1ccccc1F,1%,/,0%,15%,?
O=C(Nc1ncc(Cc2cccc(Cl)c2)s1)C1=NCCN1,-6%,10%,-2%,-6%,-10%
COc1ccc(NC(=S)N2CCC(C(O)(c3ccccc3)c3ccccc3)CC2)cc1,1%,10%,1%,-4%,-3%
O=C(NCc1ccccc1F)C(=O)NCC(c1ccco1)S(=O)(=O)c1ccccc1 (stereo not given),/,/,5%,/,/
O=C(Nc1cccnc1)c1cc(F)c(F)cc1Cl,-9%,0%,-1%,-4%,-3%
O=S(=O)(NCc1ccccn1)c1cc(C(F)(F)F)ccc1Cl,-2%,-5%,-3%,-3%,-1%
Cc1ccc(S(=O)(=O)N2CCOCC2)cc1C(=O)NC(C)CCc1ccccc1 (stereo not given),/,/,/,/,-1%
O=c1oc(-c2ccccc2NS(=O)(=O)c2ccccc2)nc2ccccc12,-4%,-17%,-1%,0%,0%
Cc1ccc2c(CN3CC(C)CC(C)C3)cc(=O)oc2c1 (stereo not given),4%,/,1%,1%,2%
CC(=O)Nc1ccc(C(=O)Nc2ccc3c(c2)OCCO3)cc1,5%,/,15µM*,-2%,?
Cc1noc(C)c1C(=O)Nc1nc2ccccc2s1,?,/,17µM*,19%,?
Oc1ccc(-c2csc(NCc3ccco3)n2)cc1,28%,25%,11µM*,26%,18µM*
COc1ccc(-c2ccc3c(N)c(C(=O)NCc4ccc(Cl)cc4)sc3n2)cc1,/,11µM*,7%,/,/
O=C(O)c1sc2cc(C(F)(F)F)cnc2c1-c1cccs1,-10%,6%,11µM*,2%,-8%
Cc1ccccc1CSc1cn(CC(=O)N2CCCCC2)c2ccccc12,/,/,-19%,/,/
Cc1ccc(NC(=O)N2CCCC(c3ccccc3)C2)cc1 (stereo not given),23%,/,12µM*,2%,2%
CCOC(=O)c1sc(/N=C/c2ccc(O)cc2O)cc1C,9%,-2%,1.3µM*,10%,7%
Cc1ccc(C(=O)Nc2ccc3c(c2)OCCO3)c(C)c1,0.089µM*,/,0.3µM*,0.089µM*,?
